Experimental data taken from ChEMBL document CHEMBL2218924, “A broad activity screen in support of a chemogenomic map for kinase signalling research and drug discovery” (Biochem J, 2013).

Legend:
[1] = target: MAP kinase-activated protein kinase 2 (Homo sapiens) (UniProt P49137); details: at 10 µM
[2] = target: MAP kinase-activated protein kinase 3 (Homo sapiens) (UniProt Q16644); details: at 10 µM
[3] = target: Serine/threonine-protein kinase MARK1 (Homo sapiens) (UniProt Q9P0L2); details: at 1 µM
[4] = target: Serine/threonine-protein kinase MARK1 (Homo sapiens) (UniProt Q9P0L2); details: at 10 µM
[5] = target: Dual specificity mitogen-activated protein kinase kinase 1 (Homo sapiens) (UniProt Q02750); details: at 1 µM
[6] = target: Dual specificity mitogen-activated protein kinase kinase 1 (Homo sapiens) (UniProt Q02750); details: at 10 µM
[7] = target: Maternal embryonic leucine zipper kinase (Homo sapiens) (UniProt Q14680); details: at 1 µM
[8] = target: Maternal embryonic leucine zipper kinase (Homo sapiens) (UniProt Q14680); details: at 10 µM
[9] = target: Misshapen-like kinase 1 (Homo sapiens) (UniProt Q8N4C8); details: at 1 µM
[10] = target: Misshapen-like kinase 1 (Homo sapiens) (UniProt Q8N4C8); details: at 10 µM
[11] = target: T1, Dual specificity mitogen-activated protein kinase kinase 6 (Homo sapiens) (UniProt P52564); details: at 1 µM
T1 sequence (whole entry): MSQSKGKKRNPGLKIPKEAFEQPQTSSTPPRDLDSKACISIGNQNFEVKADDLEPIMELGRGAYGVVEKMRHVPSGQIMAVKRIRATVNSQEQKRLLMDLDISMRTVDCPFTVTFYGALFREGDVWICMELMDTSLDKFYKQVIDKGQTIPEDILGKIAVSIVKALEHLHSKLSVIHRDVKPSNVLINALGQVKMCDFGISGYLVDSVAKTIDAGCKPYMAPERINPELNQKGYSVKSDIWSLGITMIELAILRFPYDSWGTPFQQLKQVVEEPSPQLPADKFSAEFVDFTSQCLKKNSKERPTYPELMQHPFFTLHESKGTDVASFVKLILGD

[12] = target: T1, Dual specificity mitogen-activated protein kinase kinase 6 (Homo sapiens); details: at 10 µM
[13] = target: T2, Dual specificity mitogen-activated protein kinase kinase 7 (Homo sapiens) (UniProt O14733); details: at 1 µM
T2 sequence (whole entry): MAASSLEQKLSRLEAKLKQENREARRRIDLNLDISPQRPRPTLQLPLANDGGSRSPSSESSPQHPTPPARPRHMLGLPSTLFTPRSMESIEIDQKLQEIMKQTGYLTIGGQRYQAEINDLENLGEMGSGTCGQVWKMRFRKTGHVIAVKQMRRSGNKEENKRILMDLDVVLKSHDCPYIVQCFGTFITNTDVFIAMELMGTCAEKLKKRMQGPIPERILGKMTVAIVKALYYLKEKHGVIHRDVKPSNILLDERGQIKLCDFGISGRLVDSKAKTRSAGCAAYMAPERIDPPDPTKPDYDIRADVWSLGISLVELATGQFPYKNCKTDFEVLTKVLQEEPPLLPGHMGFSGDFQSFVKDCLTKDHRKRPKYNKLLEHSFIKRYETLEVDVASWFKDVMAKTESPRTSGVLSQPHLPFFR

[14] = target: T2, Dual specificity mitogen-activated protein kinase kinase 7 (Homo sapiens); details: at 10 µM
[15] = target: Myosin light chain kinase, smooth muscle (Homo sapiens) (UniProt Q15746); details: at 1 µM
[16] = target: Myosin light chain kinase, smooth muscle (Homo sapiens) (UniProt Q15746); details: at 10 µM
[17] = target: Mitogen-activated protein kinase kinase kinase 9 (Homo sapiens) (UniProt P80192); details: at 1 µM
[18] = target: Mitogen-activated protein kinase kinase kinase 9 (Homo sapiens) (UniProt P80192); details: at 10 µM
[19] = target: Serine/threonine-protein kinase MRCK alpha (Homo sapiens) (UniProt Q5VT25); details: at 1 µM
[20] = target: Serine/threonine-protein kinase MRCK alpha (Homo sapiens) (UniProt Q5VT25); details: at 10 µM

Misshapen-like kinase 1 (Homo sapiens), sequence (Q8N4C8 whole entry, looked up): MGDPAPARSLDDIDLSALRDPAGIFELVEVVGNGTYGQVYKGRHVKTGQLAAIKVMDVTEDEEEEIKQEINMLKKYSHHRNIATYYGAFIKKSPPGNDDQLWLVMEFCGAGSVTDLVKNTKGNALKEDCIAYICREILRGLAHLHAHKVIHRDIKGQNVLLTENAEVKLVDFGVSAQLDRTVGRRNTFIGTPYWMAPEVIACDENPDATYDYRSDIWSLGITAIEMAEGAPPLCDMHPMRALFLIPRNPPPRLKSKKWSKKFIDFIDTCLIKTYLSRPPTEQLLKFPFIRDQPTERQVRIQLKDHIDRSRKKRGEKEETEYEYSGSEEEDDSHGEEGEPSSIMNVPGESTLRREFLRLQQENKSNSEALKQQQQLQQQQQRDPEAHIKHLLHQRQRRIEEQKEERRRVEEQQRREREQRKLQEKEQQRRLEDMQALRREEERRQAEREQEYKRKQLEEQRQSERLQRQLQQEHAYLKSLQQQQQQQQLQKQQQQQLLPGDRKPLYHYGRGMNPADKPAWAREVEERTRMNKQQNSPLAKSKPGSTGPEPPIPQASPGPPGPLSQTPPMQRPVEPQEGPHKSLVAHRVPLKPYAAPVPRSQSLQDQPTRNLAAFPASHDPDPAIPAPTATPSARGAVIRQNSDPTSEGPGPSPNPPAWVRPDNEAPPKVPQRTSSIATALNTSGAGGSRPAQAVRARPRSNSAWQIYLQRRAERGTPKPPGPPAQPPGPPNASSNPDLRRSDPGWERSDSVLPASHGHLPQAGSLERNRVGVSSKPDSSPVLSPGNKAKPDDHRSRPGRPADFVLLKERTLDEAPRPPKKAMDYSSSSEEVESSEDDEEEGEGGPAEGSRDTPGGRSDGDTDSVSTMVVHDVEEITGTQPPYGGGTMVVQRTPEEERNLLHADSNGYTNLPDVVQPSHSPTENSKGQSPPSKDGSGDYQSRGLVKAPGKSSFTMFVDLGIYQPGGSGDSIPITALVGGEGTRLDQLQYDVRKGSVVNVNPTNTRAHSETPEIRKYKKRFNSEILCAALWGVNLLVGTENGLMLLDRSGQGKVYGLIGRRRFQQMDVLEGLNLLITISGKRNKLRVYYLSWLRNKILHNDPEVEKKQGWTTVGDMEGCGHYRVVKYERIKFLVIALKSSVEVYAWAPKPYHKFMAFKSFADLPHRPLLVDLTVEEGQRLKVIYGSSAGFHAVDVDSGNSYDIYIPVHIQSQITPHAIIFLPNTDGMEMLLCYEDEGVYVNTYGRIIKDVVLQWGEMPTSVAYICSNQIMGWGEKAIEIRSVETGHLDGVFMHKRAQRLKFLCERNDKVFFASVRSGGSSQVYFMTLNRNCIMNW
Serine/threonine-protein kinase MARK1 (Homo sapiens), sequence (Q9P0L2 whole entry, looked up): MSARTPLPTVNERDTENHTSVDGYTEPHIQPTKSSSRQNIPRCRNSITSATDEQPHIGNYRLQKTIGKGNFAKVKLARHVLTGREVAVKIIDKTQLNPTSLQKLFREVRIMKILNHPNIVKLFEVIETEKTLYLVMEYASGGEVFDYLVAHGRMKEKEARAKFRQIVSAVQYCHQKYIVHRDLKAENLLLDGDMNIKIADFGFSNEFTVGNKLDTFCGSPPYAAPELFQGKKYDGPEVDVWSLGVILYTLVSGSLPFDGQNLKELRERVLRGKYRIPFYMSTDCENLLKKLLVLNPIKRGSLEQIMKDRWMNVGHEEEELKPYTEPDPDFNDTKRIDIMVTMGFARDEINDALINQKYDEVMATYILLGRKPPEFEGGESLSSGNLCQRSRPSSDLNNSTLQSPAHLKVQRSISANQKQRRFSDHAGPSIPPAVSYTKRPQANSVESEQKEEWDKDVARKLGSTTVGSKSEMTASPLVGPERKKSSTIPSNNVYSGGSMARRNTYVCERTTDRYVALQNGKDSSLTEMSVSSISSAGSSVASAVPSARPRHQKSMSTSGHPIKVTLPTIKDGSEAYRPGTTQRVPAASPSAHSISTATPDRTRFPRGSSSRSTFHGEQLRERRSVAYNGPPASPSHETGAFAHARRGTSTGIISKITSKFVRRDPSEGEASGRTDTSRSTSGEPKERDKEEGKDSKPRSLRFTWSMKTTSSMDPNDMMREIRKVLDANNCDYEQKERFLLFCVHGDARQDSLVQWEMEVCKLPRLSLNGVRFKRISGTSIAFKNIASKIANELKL
Dual specificity mitogen-activated protein kinase kinase 1 (Homo sapiens), sequence (Q02750 whole entry): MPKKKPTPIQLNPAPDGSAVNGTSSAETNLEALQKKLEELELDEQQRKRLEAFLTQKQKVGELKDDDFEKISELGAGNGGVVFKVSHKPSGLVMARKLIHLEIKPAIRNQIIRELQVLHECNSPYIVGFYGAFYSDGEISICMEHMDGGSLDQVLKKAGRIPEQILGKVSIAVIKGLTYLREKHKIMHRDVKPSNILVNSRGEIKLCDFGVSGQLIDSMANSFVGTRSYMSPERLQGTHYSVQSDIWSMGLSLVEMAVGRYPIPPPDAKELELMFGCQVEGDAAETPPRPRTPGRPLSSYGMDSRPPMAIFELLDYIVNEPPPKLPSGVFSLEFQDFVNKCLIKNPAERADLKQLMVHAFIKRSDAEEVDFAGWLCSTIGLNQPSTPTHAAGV
Maternal embryonic leucine zipper kinase (Homo sapiens), sequence (Q14680 whole entry, looked up): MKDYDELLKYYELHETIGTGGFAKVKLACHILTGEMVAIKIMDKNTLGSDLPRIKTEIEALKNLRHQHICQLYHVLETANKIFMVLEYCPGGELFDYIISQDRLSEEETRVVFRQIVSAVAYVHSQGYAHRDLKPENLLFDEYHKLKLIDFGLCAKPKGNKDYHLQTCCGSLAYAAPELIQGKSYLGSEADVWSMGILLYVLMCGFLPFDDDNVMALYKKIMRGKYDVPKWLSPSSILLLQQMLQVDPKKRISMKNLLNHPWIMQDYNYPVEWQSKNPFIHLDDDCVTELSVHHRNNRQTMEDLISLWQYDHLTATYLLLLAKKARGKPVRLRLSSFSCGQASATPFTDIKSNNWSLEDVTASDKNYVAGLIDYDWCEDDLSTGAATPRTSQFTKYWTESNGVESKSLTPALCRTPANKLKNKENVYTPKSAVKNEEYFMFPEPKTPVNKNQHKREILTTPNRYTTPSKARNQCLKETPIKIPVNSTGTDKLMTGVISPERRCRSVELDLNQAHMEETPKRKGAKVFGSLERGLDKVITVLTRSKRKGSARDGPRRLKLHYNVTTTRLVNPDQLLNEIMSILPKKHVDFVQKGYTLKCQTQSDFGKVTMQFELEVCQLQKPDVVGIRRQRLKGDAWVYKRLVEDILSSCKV
Mitogen-activated protein kinase kinase kinase 9 (Homo sapiens), sequence (P80192 whole entry, looked up): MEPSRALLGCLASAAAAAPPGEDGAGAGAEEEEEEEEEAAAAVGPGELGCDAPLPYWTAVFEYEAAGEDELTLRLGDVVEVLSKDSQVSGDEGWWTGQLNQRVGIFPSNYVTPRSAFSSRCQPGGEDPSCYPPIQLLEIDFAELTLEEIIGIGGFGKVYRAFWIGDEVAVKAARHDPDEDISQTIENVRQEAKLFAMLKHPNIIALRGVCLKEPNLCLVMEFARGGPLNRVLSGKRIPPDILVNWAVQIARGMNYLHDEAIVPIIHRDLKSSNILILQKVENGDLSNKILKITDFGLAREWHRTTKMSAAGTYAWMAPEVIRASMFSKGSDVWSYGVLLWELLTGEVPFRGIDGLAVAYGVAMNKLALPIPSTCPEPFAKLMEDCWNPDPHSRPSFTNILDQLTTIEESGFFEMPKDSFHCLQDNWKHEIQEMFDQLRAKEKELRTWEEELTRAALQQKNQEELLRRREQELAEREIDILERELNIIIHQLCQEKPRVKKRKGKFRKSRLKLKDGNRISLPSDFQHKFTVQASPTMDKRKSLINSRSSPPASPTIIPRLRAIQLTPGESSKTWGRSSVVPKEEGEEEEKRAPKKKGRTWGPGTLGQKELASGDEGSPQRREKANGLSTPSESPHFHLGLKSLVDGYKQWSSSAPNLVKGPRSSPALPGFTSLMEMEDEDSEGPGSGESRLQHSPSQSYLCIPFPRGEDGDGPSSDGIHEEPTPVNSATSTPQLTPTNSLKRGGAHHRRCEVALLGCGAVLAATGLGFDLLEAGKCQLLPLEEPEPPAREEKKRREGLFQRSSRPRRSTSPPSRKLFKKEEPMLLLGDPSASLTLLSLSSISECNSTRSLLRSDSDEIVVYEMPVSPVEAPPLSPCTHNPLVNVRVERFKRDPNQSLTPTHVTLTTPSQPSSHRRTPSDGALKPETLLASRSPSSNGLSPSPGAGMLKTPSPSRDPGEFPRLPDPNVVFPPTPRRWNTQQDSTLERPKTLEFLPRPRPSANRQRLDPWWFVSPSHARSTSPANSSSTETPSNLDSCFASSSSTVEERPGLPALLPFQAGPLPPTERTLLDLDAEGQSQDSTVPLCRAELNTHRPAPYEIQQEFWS
MAP kinase-activated protein kinase 3 (Homo sapiens), sequence (Q16644 whole entry, looked up): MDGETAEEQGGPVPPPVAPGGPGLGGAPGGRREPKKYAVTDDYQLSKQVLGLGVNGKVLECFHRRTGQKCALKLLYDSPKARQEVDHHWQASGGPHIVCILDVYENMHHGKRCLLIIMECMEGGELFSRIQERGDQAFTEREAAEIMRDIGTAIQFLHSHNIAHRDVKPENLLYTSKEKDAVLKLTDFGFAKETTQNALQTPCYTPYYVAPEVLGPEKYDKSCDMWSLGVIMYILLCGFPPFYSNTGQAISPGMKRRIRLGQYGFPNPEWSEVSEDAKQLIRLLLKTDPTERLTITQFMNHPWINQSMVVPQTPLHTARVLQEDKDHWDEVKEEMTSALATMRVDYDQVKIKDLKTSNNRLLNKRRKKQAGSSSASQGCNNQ
MAP kinase-activated protein kinase 2 (Homo sapiens), sequence (P49137 whole entry, looked up): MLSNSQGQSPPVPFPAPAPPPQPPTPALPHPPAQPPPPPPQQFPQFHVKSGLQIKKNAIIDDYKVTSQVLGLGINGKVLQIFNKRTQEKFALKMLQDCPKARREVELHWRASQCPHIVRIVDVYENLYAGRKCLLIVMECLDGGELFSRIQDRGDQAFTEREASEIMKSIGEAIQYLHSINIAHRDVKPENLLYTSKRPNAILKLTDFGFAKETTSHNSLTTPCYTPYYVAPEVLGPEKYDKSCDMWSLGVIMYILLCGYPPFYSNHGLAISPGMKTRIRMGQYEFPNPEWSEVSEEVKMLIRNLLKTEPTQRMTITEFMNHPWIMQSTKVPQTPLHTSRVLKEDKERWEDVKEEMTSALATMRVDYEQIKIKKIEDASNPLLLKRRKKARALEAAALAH

SMILES	residual activity [1] [%]	residual activity [2] [%]	residual activity [3] [%]	residual activity [4] [%]	residual activity [5] [%]	residual activity [6] [%]	residual activity [7] [%]	residual activity [8] [%]	residual activity [9] [%]	residual activity [10] [%]	residual activity [11] [%]	residual activity [12] [%]	residual activity [13] [%]	residual activity [14] [%]	residual activity [15] [%]	residual activity [16] [%]	residual activity [17] [%]	residual activity [18] [%]	residual activity [19] [%]	residual activity [20] [%]
O=C1NC(=O)c2cc(Nc3ccc(F)cc3)c(Nc3ccc(F)cc3)cc21	93	69	82	75	109	122	89	76	83	71	72	58	98	97	55	70	86	75	100	111
Nc1n[nH]c2nnc(-c3c(-c4ccccc4)nn4ccccc34)cc12	94	93	83	78	89	38	91	97	89	39	104	65	88	70	113	74	86	31	111	98
Oc1n[nH]c2nnc(-c3c(-c4ccccc4)nn4ccccc34)cc12	90	86	75	76	104	109	53	36	105	92	126	89	95	101	84	52	89	48	94	79
O=C1NC(=O)/C(=C\c2ccc3nccnc3c2)S1	85	91	86	71	108	84	64	31	89	61	95	85	96	88	81	62	80	53	106	93
Cc1nc2cc3nc(-c4cccs4)cnc3cc2n1C	114	100	107	100	120	91	89	67	112	98	75	149	109	110	82	105	86	44	116	102
O=c1c2ccccc2[nH]c(=S)n1CCN1CCC(=C(c2ccc(F)cc2)c2ccc(F)cc2)CC1	89	86	100	87	98	92	86	86	88	65	107	93	82	90	73	86	92	101	107	103
O=C1NC(=O)c2c1c1c3ccccc3[nH]c1c1[nH]c3cc(Br)ccc3c21	93	89	67	34	75	98	87	82	109	90	94	87	87	86	27	37	85	31	87	88
NC(=O)c1ccc2[nH]c(-c3ccc(Oc4ccc(Cl)cc4)cc3)nc2c1	126	127	85	70	91	111	91	83	91	66	91	94	94	103	93	96	89	34	113	127
CO[C@@H]1[C@H](N(C)C(=O)c2ccccc2)C[C@H]2O[C@]1(C)n1c3ccccc3c3c4c(c5c6ccccc6n2c5c31)C(=O)NC4	47	37	1	0	74	56	5	2	52	18	52	58	111	135	13	10	1	1	93	102
CC(C)n1cnc2c(NCc3ccccc3)nc(NCCCO)nc21	90	80	81	81	103	110	86	77	108	100	94	74	91	75	93	74	97	73	86	83
CO[C@H]1[C@@H](OC)C[C@H](C)[C@@H](OC)C2=CC(=O)C=C(NC(=O)/C(C)=C/C=C/[C@H](OC)[C@@H](OC(N)=O)/C(C)=C/[C@@H]1C)C2=O	85	81	92	82	102	95	60	63	95	92	72	99	92	88	98	90	92	99	114	92
O=C1c2ccccc2-[n+]2ccc3c([nH]c4ccccc43)c21	98	89	80	77	97	110	85	67	99	87	109	92	91	97	95	79	91	83	100	86
COc1ccc(S(=O)(=O)N(CCO)c2ccccc2CN(C)C/C=C/c2ccc(Cl)cc2)cc1	73	84	83	77	97	79	90	63	98	97	99	74	101	73	97	41	99	92	119	113
O=C1NC(=O)/C(=C/c2ccc3c(c2)OC(F)(F)O3)S1	87	81	100	76	114	109	114	82	85	73	72	93	96	99	77	72	96	99	112	104
COc1cccc(-c2cc(=O)c3ccccc3o2)c1N	78	97	87	85	103	111	109	113	98	96	138	77	106	84	107	77	111	96	118	96
CN(C)c1ccc(/C=C2\C(=O)Nc3ccccc32)cc1	93	94	83	49	114	73	49	26	82	30	97	91	91	84	77	56	39	16	113	105
CO[C@H]1C[C@@H]2CC[C@@H](C)[C@@](O)(O2)C(=O)C(=O)N2CCCC[C@H]2C(=O)O[C@H]([C@H](C)C[C@@H]2CC[C@@H](O)[C@H](OC)C2)CC(=O)[C@H](C)/C=C(\C)[C@@H](O)[C@@H](OC)C(=O)[C@H](C)C[C@H](C)/C=C/C=C/C=C/1C	115	133	78	71	132	97	88	97	81	74	93	82	102	102	75	101	91	106	118	146
O=C1Nc2ccccc2/C1=C1/Nc2ccccc2/C1=N\OCCC(O)CO (stereo not drawn)	61	80	40	8	26	21	7	5	44	17	51	7	54	5	26	20	2	2	111	107
CC(C)n1cnc2/c(=N/c3cccc(Cl)c3)nc(NCCO)[nH]c21	92	116	50	26	81	91	56	16	98	69	73	49	80	93	90	30	11	1	108	98
O=c1cc(-c2cccc3c2Sc2ccccc2S3)oc(N2CCOCC2)c1	85	79	104	96	111	104	93	90	111	100	113	78	106	82	114	69	103	96	110	112
Nc1nc(Nc2ccc(S(N)(=O)=O)cc2)nn1C(=S)Nc1c(F)cccc1F	9	41	-1	0	16	6	17	24	18	2	26	20	65	16	79	29	-1	-1	28	24
CNc1cc2c(Nc3cccc(Br)c3)ncnc2cn1	112	99	88	73	84	53	109	112	92	87	72	79	100	93	55	49	68	53	98	101
N#C/C(=C(\N)Sc1ccc(N)cc1)c1ccccc1C(F)(F)F	69	88	72	54	104	101	67	62	106	91	93	83	88	96	95	75	93	89	107	94
Oc1ccc(Nc2nc(-c3ccc(Cl)cc3)cs2)cc1	71	116	104	93	106	112	114	100	104	83	82	52	91	93	118	56	92	36	118	135
Oc1c2ccccc2c2c3c(cccc13)N=N2	69	103	38	6	75	50	13	0	86	50	82	13	58	6	29	3	13	4	115	116
CCOc1cc2ncnc(Nc3cccc(Br)c3)c2cc1OCC	72	82	82	69	117	50	91	62	88	50	81	44	91	72	69	41	72	26	88	99
COc1cc2ncnc(N3CCN(C(=O)Nc4ccc(Oc5ccccc5)cc4)CC3)c2cc1OC	110	117	86	78	115	94	81	101	95	88	87	81	144	111	77	97	87	91		
